# Experimental data from PubChem BioAssay AID493169 (National Center for Advancing Translational Sciences (NCATS), 2011).
# Results filed as inconclusive are left out. Values without a mark were called inactive. Calls of active or inactive are those of the source. Calls follow the shape of the dose curve; as a rule, active = well fitted inhibition curve with a large enough effect; inconclusive = small, poorly fitted or top-dose-only effect; inactive = flat fitted curve, though single readings scatter.
# Assay: CHOP2 Reporter Counterscreen Assay for Inhibitors of Ubiquitin-specific Protease USP2a;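 also: activated enterokinase alone at 50 pM in a cell-free format rather than USP2a or CHOP2; nearly all actives have a fitted effect of over 55% in size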
# Details: purified enterokinase, fluorogenic substrate, 485/531 nm; series mostly up to 38.3 µM; activity change, negative = inhibition: at the top concentration
# How it was run: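 Cell-free counterscreen with pre-activated enterokinase alone (50 pM final) in 20mM Tris-HCl pH 8.0, 2mM CaCl2, 2mM beta-mercaptoethanol, 0.05% CHAPS; compound preincubation 30 min RT, reporter substrate 25nM final, fluorescence read after 10 min (Ex 485/Em 531).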
# % is scaled to controls: 0 for no effect and ±100 for the full control effect; potency is read from the fitted curve at half-maximal effect.
SMILES,"activity change, negative = inhibition",Potency
CCn1c(SCC(=O)NCCc2ccccc2)nnc1-c1cccs1,2.03%,
CCOC(=O)c1c(-c2ccc(C)o2)csc1NC(=O)COC(=O)c1ccc(NC(N)=O)cc1,-18.1%,
Cc1ccc(C(=O)NCCCc2ccccc2)s1,2.08%,
Cn1c(=O)c2c(nc(CN3CCN(C(=O)c4ccco4)CC3)n2CCCc2ccccc2)n(C)c1=O,4.23%,
Cc1ccc(C)c(S(=O)(=O)c2c(N)n(/N=C/c3ccco3)c3nc4ccccc4nc23)c1,16.7%,
Cc1ccc(C(=O)O/N=C/c2c(C(F)(F)F)nn(C)c2Sc2ccc(Cl)cc2)cc1,-0.861%,
Cc1c(NC(=O)C2CCCN2S(=O)(=O)c2ccc(Cl)cc2)c(=O)n(-c2ccccc2)n1C (centres undefined),-0.392%,
O=C(Nc1cccc(S(=O)(=O)N2CCCC2)c1)c1cncc(Br)c1,-5.75%,
O=C(Nc1nnc(SCC(=O)N2CCCC2)s1)C1CC(=O)N(c2ccc(F)cc2)C1 (centres undefined),,10 µM (active)
Cc1ccccc1NC(=O)CSc1nnc(-c2ccco2)c(-c2ccco2)n1,8.04%,
CC[n+]1c(/C=C/N(C)c2ccccc2)n(-c2ccccc2)c2ccc(-c3nc4ccccc4s3)cc21,,10 µM (active)
S=c1[nH]nc(-c2cc(-c3ccco3)[nH]n2)n1-c1cccc2ccccc12,-21.8%,
COc1ccc(NC(=O)C2CC(=O)OC2c2ccccc2)cc1 (centres undefined),0.309%,
O=C(c1ccco1)N1CCN(C(c2cccs2)c2sc3ncnn3c2O)CC1 (centres undefined),1.66%,
O=c1/c(=C/c2ccco2)sc2n1CN(c1cccc(Br)c1)CN=2,-0.633%,
COc1ccc(C(=O)C[N+]2(C)CCOCC2)cc1,6.58%,
COc1cc(C)c(S(=O)(=O)NCc2ccc3c(c2)OCO3)cc1C,5.07%,
COc1ccc(CC(NC(C)=O)C(=O)NC2CCN(c3nc(C)cc(C)c3C#N)CC2)c(OC)c1 (centres undefined),-0.767%,
NC1=NC2(CCC(c3ccccc3)CC2)n2c(nc3ccccc32)N1 (centres undefined),-0.14%,
Cc1ccc(S(=O)(=O)N2[C@@H](c3ccc(C(C)(C)C)cc3)C(C(=O)O)=CC[C@H]2c2ccc(Cl)cc2)cc1,,10 µM (active)
O=C(CNC(=O)c1ccco1)Nc1ccc(S(=O)(=O)N2CCCC2)cc1,3.16%,
C[C@@H]1CC[C@]2(C(=O)O)CC[C@]3(C)C(=CCC4[C@]56CC[C@@](O)(OC5)C(C)(C)C6CC[C@]43C)C2[C@H]1C (some centres undefined),-24.5%,
CCOC(=O)c1c(C)c(C(=O)O)n(C)c1C,2.01%,
O=C(NCCc1ccccc1)c1ccc2nc(-c3ccco3)c(-c3ccco3)nc2c1,,5.01 µM (active)
